Screening data (PubChem BioAssay)
Only some compounds are listed: those with a hit (about 3.7% of all), similar ones and a draw of the others.
DRV1 agonist: GPR32 (DRV1) agonism, beta-arrestin recruitment | O75388 | CHO-K1 GPR32 beta-arrestin PathHunter luminescence, 90 min; zero percent set by DMSO-only wells | activation, % at 76.9 µM | hit rate 2.5% among 48,000;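 active means activation of at least 60% and not above a set upper limit, about 1 call in 100 departs from these limits; inconclusive means activation of 40% to 60%, or above that upper limit; inactive means activation under 40%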; further: 0% is about no effect
Target sequence (O75388 whole entry, looked up): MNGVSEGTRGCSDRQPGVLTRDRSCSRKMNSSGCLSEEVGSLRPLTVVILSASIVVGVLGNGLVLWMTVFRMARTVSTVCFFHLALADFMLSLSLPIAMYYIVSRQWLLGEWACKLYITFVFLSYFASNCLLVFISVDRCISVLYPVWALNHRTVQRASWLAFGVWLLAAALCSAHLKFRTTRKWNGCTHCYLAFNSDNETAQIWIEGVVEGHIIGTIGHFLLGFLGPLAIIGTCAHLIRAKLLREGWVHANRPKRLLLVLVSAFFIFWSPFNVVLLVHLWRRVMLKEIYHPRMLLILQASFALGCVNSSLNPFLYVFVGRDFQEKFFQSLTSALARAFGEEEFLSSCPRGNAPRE
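Agonism was scored by beta-Gal fragment complementation (chemiluminescent read, 1 h detection at ambient temperature) reporting beta-arrestin binding to GPR32 in engineered CHO-K1 cells. Compound treatment lasted 90 min at 37 C, normalized to a DMSO basal control.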
HTT promoter inh: HTT promoter inhibition | HEK293 HTT promoter firefly luciferase reporter, 24 h | Potency, µM (series often up to 57.5 µM), for inactives: top-dose activity change, negative = inhibition, actives largely listed as inhibitors | hit rate 0.93% among 48,000; further: potency means the concentration at half of the fitted maximal effect; nearly all actives have a fitted effect of over 50% in size
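Quantitative HTS used concentration series of up to 57.5 uM final on HEK293 luciferase reporter cells, 24 h at 37 degrees C. Readout was Dual-Glo firefly luminescence.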
HTT-AS act: HTT-AS promoter activation. AID 1508624. hit rate 0.24% among 48,000. Potency, µM (highest dose often 57.5 µM), for the others: top-dose activity change, positive = activation, usual class: activators. HEK293 HTT-AS promoter firefly luciferase reporter, 24 h; response scale: percent change from vehicle, -100% = no light; further: potency means the concentration at half of the fitted maximal effect; nearly all actives have a fitted effect of over 55% in size
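HEK293 cells carrying firefly luciferase reporters were seeded at 2,500 per well in Opti-MEM and cultured for 24 h. They were then treated with compounds at up to 57.5 uM final for 24 h at 37 degrees C before Dual-Glo luminescence readout.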
Starred values were filed as active, the others as inactive; ? = inconclusive; · = not tested or not shown; [ ] = another dose, or the depositor's remark. Unless noted, the call rests on the fitted dose curve; in most records, active means well fitted curve in the direction sought with a large enough effect; inconclusive means small, poorly fitted or top-dose-only effect, or another doubt; inactive means no such curve, though single readings can be large; an effect the other way counts as inactive or inconclusive.

SMILES | DRV1 agonist | HTT promoter inh | HTT-AS act
Cc1cccc(-n2ncc3c(Nc4ccc(C)c(Cl)c4)ncnc32)c1 | 74* | 12% | 24%
CCCOc1cccc(C(=O)Nc2cccc3cccnc23)c1 | -6 | -1% | 29%
COc1ccccc1C(=O)Nc1ccccc1C(=O)OCc1cc(=O)n2c(C)csc2n1 | -8 | -17% | -17%
Cc1ccccc1-c1noc(-c2ccc(N3CCN(C)CC3)c([N+](=O)[O-])c2)n1 | -9 | 2.2µM* | -70%
Cc1c(-c2cccc(NC(=O)Cc3ccccc3)c2)nc2ncccn12 | 30 | -4% | 2%
CN(C1CCc2c(c3ccccc3n2CC(=O)O)C1)S(=O)(=O)c1ccc(F)cc1 (configuration not stated) | · | 5% | -3%
Cc1ccc(C)c(CN2C(=O)C(O)(c3c(C)[nH]c4ccccc34)c3ccccc32)c1 (configuration not stated) | -11 | ? | -26%
COc1cc(Cl)c(C)cc1NC(=O)CC1Oc2ccccc2NC1=O (configuration not stated) | -1 | -23% | -29%
Cc1c(-c2nnc(SCC(=O)Nc3ccc(Cl)cc3)o2)nnn1-c1ccc(F)cc1 | 24 | 11% | 3%
COc1cc2ccccc2cc1C(=O)Nc1cccc(-c2nc3cc(C)c(C)cc3o2)c1 | -2 | 7.1µM* | -74%
CN(C)CC(=O)N1CCC(c2ccc(NC(=O)c3ncc(C#N)[nH]3)c(C3=CCCCC3)c2)CC1 | · | -24% | -20%
CCOCCn1ccc2c(OCC(=O)Nc3cccc(F)c3)cccc2c1=O | 77* | -31% | -13%
O=C(COc1ccccc1)Nc1ccc(S(=O)(=O)N(Cc2ccccc2)c2ccccc2)cc1 | 7 | -7% | 3%
CC1(COc2ccc3c(c2)ncn3-c2ccc3cccc(N4CCC(N)CC4)c3n2)COC1 | · | ? | -51%
CCS(=O)(=O)c1cccc(C(=O)N2CCN(c3nc4c(C)ccc(Cl)c4s3)CC2)c1 | 0 | 11µM* | -48%
CCCC(CCC)(C(=O)OCC)C(=O)OCC | -2 | 4% | -1%
COc1ccc(-c2nnc(SCC(=O)Nc3cccc(C)c3)s2)cc1 | 4 | -11% | -45%
COc1ccccc1CNC(=O)c1cccc(N2CCCS2(=O)=O)c1 | 21 | ? | 3%
COc1cccc(CNS(=O)(=O)c2ccc3[nH]c4c(c3c2)CCCCC4)c1 | 65* | ? | -30%
Cc1cc(NS(=O)(=O)c2ccc(NC(=O)COc3cc(C)c(Br)cc3C(C)C)cc2)no1 | 107* | -27% | -25%
COc1ccc(NCc2cc3cc4c(cc3n(CC(=O)Nc3ccc(C)c(C)c3)c2=O)OCO4)cc1 | -40 | ? | 16%
Cc1ccc(CS(=O)(=O)c2ncc(Cl)c(C(=O)Nc3nc4ccc(F)cc4s3)n2)cc1 | 80* | ? | -86%
CC(C)(C)C(=O)Nc1ccc(Cl)c(-c2nc3ccccc3[nH]2)c1 | 88* | -10% | -10%
CS(=O)(=O)Oc1ccc2c(NC(N)=O)c(C(=O)c3ccc(Cl)cc3Cl)oc2c1 | · | 229% | 19%
Cc1[nH]c(C=C2C(=O)Nc3ccc(S(=O)(=O)Cc4c(Cl)cccc4Cl)cc32)c(C)c1C(=O)N1CCC[C@H]1CN1CCCC1 | · | -2% | -4%
SMILES | DRV1 agonist | HTT promoter inh | HTT-AS act
Cc1ncc(-c2ccnc(Nc3ccc(S(C)(=O)=O)cc3)n2)n1C(C)C | · | ? | -34%
COc1ccc(-c2noc(CNC(=O)c3ccc(OC)cc3OC)n2)cc1 | -5 | -11% | -16%
Cc1ccc(NC(=O)/C(C#N)=C\c2ccc(-c3ccc(Cl)cc3)o2)c(C)c1 | -6 | 0% | -5%
COc1ccc(-c2noc(COc3ccc(C)cc3C)n2)cc1OC | -23 | -24% | 0%
Cc1ccc(Nc2c(-c3ccc(O)cc3)nc3cccc(C)n23)cc1 | 117* | 0% | -16%
Cc1nc(-c2ccc(Cl)cc2)sc1CCNC(=O)Cc1ccc(F)cc1 | -5 | 32µM* | -38%
CCCCOc1cccc(C(=O)N(Cc2ccc(C)o2)c2ccccn2)c1 | 26 | 28µM* | -48%
CCOC(=O)c1ccc(N2C(=O)c3[nH]nc(-c4ccc(OCC)cc4)c3C2c2cccs2)cc1 (configuration not stated) | 8 | ? | -37%
CCOCCCNC(=O)c1c[nH]c2ccc(S(=O)(=O)Nc3cccc(Cl)c3C)cc2c1=O | 65* | -22% | -27%
Cc1ccc(NS(=O)(=O)c2ccc3[nH]c4c(c3c2)CCCCCC4)cc1 | 102* | ? | -26%
Cc1nc2cccnc2n1C1CCN(S(=O)(=O)c2ccc(Cl)cc2)CC1 | 49 | · | ·
Cn1ccc2c(OCC(=O)NCc3ccc(F)cc3)cccc2c1=O | 68* | -16% | -19%
CC1=C(C(=O)OCC2CCCCC2)C(c2cccc(Cl)c2Cl)CC(=O)N1 (configuration not stated) | 13 | -11% | -5%
Cc1c2cnn(CC(=O)NCc3ccc(F)cc3)c(=O)c2c(C)n1Cc1cccc(Cl)c1 | -4 | ? | -37%
COC(=O)c1cc2sc(Cl)cc2n1CC(=O)Nc1cc(OC)cc(OC)c1 | 89* | -23% | 7%
O=C(Nc1ccc2nc(SCc3ccccc3)sc2c1)c1ccccc1F | 27 | -26% | -14%
Cc1cccc(C)c1OCC(=O)Nc1nonc1-c1ccc(Br)cc1 | -1 | -14% | -22%
CCOc1cccc(NC(=O)C2CC(=O)N(CC)C(=Nc3ccc(F)cc3)S2)c1 (configuration not stated) | 81* | -18% | -26%
Cc1ccc(-c2cn(-c3ccc(Cl)cc3)c(S(=O)(=O)CC(=O)Nc3ccccc3)n2)cc1 | -19 | -19% | ?
C[C@H](NC(=O)C(C#N)=Cc1cccc(Br)n1)c1ccccc1 | · | ? | -89%
CC(C)c1ccc(NC(=O)C2(C)Cc3ccccc3C(=O)O2)cc1 (configuration not stated) | 79* | 25% | 26%
COc1cc2ncnc(Nc3ccc(F)c(Cl)c3)c2cc1OCCCN1CCOCC1 | 77* | ? | -32%
CCOC(=O)c1cnc2c(OC)cccc2c1Nc1cccc(O)c1 | -40 | ? | -34%
COc1ccc(N2CCN(c3ccc(-c4nc(-c5cccc(C)c5)no4)cc3[N+](=O)[O-])CC2)cc1 | 10 | 25% | 21%
Cc1nc2n(c(=O)c1CCN1CCC(C(=O)c3ccc(F)cc3)CC1)CCS2 | -1 | -14% | -20%
CCOc1ccc(/C=C/c2nc3ccccc3n2S(=O)(=O)c2cccc(Cl)c2)cc1 | 70* | ? | -55%
CN(C)CCOC(c1ccccc1)c1ccc(Br)cc1 (configuration not stated) | 15 | -11% | -14%
O=C(CN1C(=O)CCc2cc(S(=O)(=O)N3CCOCC3)ccc21)NCc1ccccc1Cl | -25 | -3% | -4%
O=C(NCCCCN1CCOCC1)c1cc2ccccc2o1 | · | 4% | 2%
